Reference: article PMC4336329 (PLoS ONE, 2015)
Out of some 310,000 compounds screened, about 14,000 (4.5%) showed an effect of 50% or more. The effect is printed as a negative number. The full list was thinned out, with strong results kept by preference.

Biological target: human ether-à-go-go-related gene (hERG) potassium channel (human, UniProt Q12809)
Assay: primary screen, population patch clamp on CHO cells stably expressing hERG; higher = less effect of the substance
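Note: peak tail current of the secondary pulse compared with the same well before compound.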

Sequence of human ether-à-go-go-related gene (hERG) potassium channel (Q12809 whole entry, looked up): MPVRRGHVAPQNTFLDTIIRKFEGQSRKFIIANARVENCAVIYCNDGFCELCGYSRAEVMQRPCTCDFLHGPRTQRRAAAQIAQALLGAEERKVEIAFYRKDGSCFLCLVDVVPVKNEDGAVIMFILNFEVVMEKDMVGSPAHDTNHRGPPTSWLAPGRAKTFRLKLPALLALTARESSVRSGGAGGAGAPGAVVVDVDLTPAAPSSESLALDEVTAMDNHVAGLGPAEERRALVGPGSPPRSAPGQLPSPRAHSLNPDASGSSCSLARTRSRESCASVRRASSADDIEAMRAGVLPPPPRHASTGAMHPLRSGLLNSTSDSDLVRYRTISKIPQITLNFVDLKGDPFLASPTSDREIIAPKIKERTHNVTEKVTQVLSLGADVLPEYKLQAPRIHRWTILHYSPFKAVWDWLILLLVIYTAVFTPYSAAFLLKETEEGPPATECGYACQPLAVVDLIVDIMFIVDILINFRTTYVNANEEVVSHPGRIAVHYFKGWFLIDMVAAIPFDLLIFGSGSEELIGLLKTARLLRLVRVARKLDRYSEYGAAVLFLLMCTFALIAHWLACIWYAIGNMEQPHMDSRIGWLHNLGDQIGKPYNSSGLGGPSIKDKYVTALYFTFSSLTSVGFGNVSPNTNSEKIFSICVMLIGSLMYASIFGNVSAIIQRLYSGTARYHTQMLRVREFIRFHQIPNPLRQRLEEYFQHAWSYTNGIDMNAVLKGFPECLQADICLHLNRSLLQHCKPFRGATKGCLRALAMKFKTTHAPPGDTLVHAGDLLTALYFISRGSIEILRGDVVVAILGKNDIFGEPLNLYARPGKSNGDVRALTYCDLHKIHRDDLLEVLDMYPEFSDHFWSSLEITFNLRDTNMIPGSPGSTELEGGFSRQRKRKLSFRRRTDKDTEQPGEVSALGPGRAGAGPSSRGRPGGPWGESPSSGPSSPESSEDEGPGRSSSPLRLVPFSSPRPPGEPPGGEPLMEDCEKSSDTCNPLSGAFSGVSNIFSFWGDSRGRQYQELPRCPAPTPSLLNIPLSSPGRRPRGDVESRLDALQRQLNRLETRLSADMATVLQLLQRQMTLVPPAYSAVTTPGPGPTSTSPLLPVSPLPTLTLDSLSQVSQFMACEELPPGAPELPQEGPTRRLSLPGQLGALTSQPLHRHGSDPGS

Going from `CNC(=O)c1ccc(N(Cc2ccccc2C)S(C)(=O)=O)cc1` to `Cc1ccc(NC(=O)Cc2ccccc2Cl)cc1S(=O)(=O)N(C)C`, the “hERG current change (%, negative = inhibition) at 10uM” value rises from -6% to 0.299%.

Compared with `Cn1c(C2=C(O)CN(c3ccccc3)C2=N)nc2ccccc21`, `Cc1nc(Nc2nc(-c3ccccc3)cc(=O)[nH]2)nc2ccccc12` is higher in “hERG current change (%, negative = inhibition) at 10uM” value: -13.2% for the first, -3.73% for the second.

Compared with `Cc1ccc(C(=O)NC(=S)Nc2ccc(N3CCN(C(=O)c4ccco4)CC3)cc2)cc1`, `CN1CCN(c2ccc(NC(=O)Oc3ccccc3)cc2)CC1` is higher in “hERG current change (%, negative = inhibition) at 10uM” value: 17.1% for the first, 17.4% for the second.

Going from `Cc1ccc(OC(=S)Nc2ccccc2)c(C)c1` to `Cc1ccc2nc(=O)c(NNc3ccccc3)cnc2c1`, the “hERG current change (%, negative = inhibition) at 10uM” value rises from 6.7% to 15.6%.

First: CCOC(=O)c1c(C)[nH]c(C(=O)COC(=O)CNS(=O)(=O)c2ccc(C)cc2)c1C
Second: CCOC(=O)C(CCCOc1ccc(C)cc1)C(=O)OCC
The “hERG current change (%, negative = inhibition) at 10uM” value of the first is higher: 11.8% for the first, -8.52% for the second.

Compared with `C=CCN(c1nc(C)cc(OC)n1)S(=O)(=O)c1ccccc1`, `Cc1cc(C)n(CC(O)CN(c2ccccc2)S(=O)(=O)c2ccccc2)n1` (stereo not drawn) is higher in “hERG current change (%, negative = inhibition) at 10uM” value: -2.09% for the first, 7.17% for the second.

First: Cc1nc2c(sc3nc4c(cc32)COC(C)(C)C4)c(=O)n1Cc1ccccc1
Second: COc1cc(/C=N/NC(=O)Cc2ccccc2)cc(OC)c1OC
The “hERG current change (%, negative = inhibition) at 10uM” value of the first is lower: -10.6% for the first, 8.74% for the second.

First: COCCN(C(=O)COC(=O)CCc1ccc(OC)cc1)c1c(N)n(Cc2ccccc2)c(=O)[nH]c1=O
Second: COc1ccc(CC(=O)OC(C)C(=O)c2ccc(C)cc2)cc1 (stereo not drawn)
The “hERG current change (%, negative = inhibition) at 10uM” value of the first is higher: 27.6% for the first, 20.4% for the second.

First: COC(=O)C[C@H]1c2cc(F)ccc2S(=O)(=O)N1c1ccccc1
Second: COc1cc(/C=N/NC(=O)CCc2ccccc2)ccc1O
The “hERG current change (%, negative = inhibition) at 10uM” value of the first is higher: 8.82% for the first, -1.02% for the second.

Compared with `O=C(CSC1=NNC(c2ccccn2)S1)Nc1cccc(Cl)c1` (stereo not drawn), `Cc1onc(-c2ccccc2)c1C(=O)OCC(=O)Nc1ccc(C#N)cc1` is lower in “hERG current change (%, negative = inhibition) at 10uM” value: 12.6% for the first, -27.7% for the second.

Going from `COCCCNC(=O)Cn1cc2c(n1)CCC(C)C2` (stereo not drawn) to `CC1CCc2nn(CC(=O)NCCCN3CCCC3=O)cc2C1` (stereo not drawn), the “hERG current change (%, negative = inhibition) at 10uM” value rises from 1.99% to 10.2%.

Going from `O=C(Cn1cc2c(n1)CCCC2)NCCCN1CCN(c2ccccc2F)CC1` to `Cc1ccc(C)c(N2CCN(CCCNC(=O)Cn3cc4c(n3)CCCCC4)CC2)c1`, the “hERG current change (%, negative = inhibition) at 10uM” value falls from -31.1% to -69.3%.

Compared with `CCCN1CCN(CCCNC(=O)Cn2cc3c(n2)CCCC3)CC1`, `Cc1ccc(C)c(N2CCN(CCCNC(=O)Cn3cc4c(n3)CCC(C)C4)CC2)c1` (stereo not drawn) is lower in “hERG current change (%, negative = inhibition) at 10uM” value: -7.41% for the first, -63.4% for the second.

Compared with `COC(=O)c1ccc(Sc2ccccc2NS(=O)(=O)c2ccc(OC)cc2)nc1`, `COc1ccc(N(CC(O)Cn2c3ccccc3c3ccccc32)S(=O)(=O)c2ccccc2)cc1` (stereo not drawn) is lower in “hERG current change (%, negative = inhibition) at 10uM” value: 9.67% for the first, 3.8% for the second.

Compared with `CCOc1ccc(C(C)(C)C)cc1S(=O)(=O)Nc1ccncc1`, `CCOc1ccc(/C=N/NC(=O)C2CC2)cc1OC` is higher in “hERG current change (%, negative = inhibition) at 10uM” value: 17% for the first, 18.3% for the second.

First: Cn1nnc2cc(C(=O)NCc3ccco3)ccc21
Second: CCc1ccc(OCCCC(=O)NCc2ccco2)cc1
The “hERG current change (%, negative = inhibition) at 10uM” value of the first is lower: 1.15% for the first, 1.95% for the second.

Compared with `COc1ccc(COCC(O)CN2CCC(C(N)=O)CC2)cc1OC` (stereo not drawn), `COc1cc(/C=N/NC(=O)C2CCN(CC(O)COCc3ccccc3)CC2)cc(OC)c1OC` (stereo not drawn) is lower in “hERG current change (%, negative = inhibition) at 10uM” value: -7.47% for the first, -71.7% for the second.

Going from `COc1cc(/C=N/NC(=O)C2CCN(CC(O)COCc3ccccc3)CC2)ccc1O` (stereo not drawn) to `COc1ccccc1N(CC(O)CN1CCCCC1)S(=O)(=O)c1ccc(C)cc1` (stereo not drawn), the “hERG current change (%, negative = inhibition) at 10uM” value rises from -78.1% to -29.7%.

First: O=C(CCC(=O)c1ccc(F)cc1)NC1CCCN(Cc2ccccc2F)C1 (stereo not drawn)
Second: Cc1ccc(S(=O)(=O)N(CC(O)CN2CCCC2)c2ccccc2)cc1 (stereo not drawn)
The “hERG current change (%, negative = inhibition) at 10uM” value of the first is higher: -19.4% for the first, -62.2% for the second.

First: CC(=O)Nc1cccc(NC(=O)C(F)(F)F)c1
Second: O=C(O)CC(c1cccc(C(F)(F)F)c1)N1CCS(=O)(=O)CC1 (stereo not drawn)
The “hERG current change (%, negative = inhibition) at 10uM” value of the first is higher: 21.2% for the first, 2.42% for the second.

Compared with `O=C(/C=C/c1ccc(-c2ccccc2[N+](=O)[O-])o1)c1ccccc1`, `CC(=O)c1ccc(OCCOc2ccc([N+](=O)[O-])cc2)cc1` is lower in “hERG current change (%, negative = inhibition) at 10uM” value: 18.4% for the first, -57.6% for the second.

Going from `CC(=O)Nc1ccc(OCCOc2ccc([N+](=O)[O-])cc2)cc1` to `COc1cc(C)ccc1OCCOCCOc1ccc([N+](=O)[O-])cc1`, the “hERG current change (%, negative = inhibition) at 10uM” value falls from 0.991% to -54.8%.

First: CC(=O)c1ccc([N+](=O)[O-])cc1
Second: CCOC(=O)COc1ccc([N+](=O)[O-])cc1
The “hERG current change (%, negative = inhibition) at 10uM” value of the first is higher: 15.7% for the first, -5.07% for the second.

First: CCC(C)NCCCCOc1ccc(Br)cc1.O=C(O)C(=O)O (stereo not drawn)
Second: CCCOc1ccc(OCCCCNC(C)CC)cc1.O=C(O)C(=O)O (stereo not drawn)
The “hERG current change (%, negative = inhibition) at 10uM” value of the first is lower: -32.6% for the first, -18.9% for the second.

First: CCOC(=O)C(CCCCOc1ccc([N+](=O)[O-])cc1)C(=O)OCC
Second: CCOC(=O)C(CCCCCOc1ccc([N+](=O)[O-])cc1)C(=O)OCC
The “hERG current change (%, negative = inhibition) at 10uM” value of the first is lower: -54.8% for the first, -50.4% for the second.

Going from `CCOC(=O)C(CCCOc1ccccc1)C(=O)OCC` to `CCOC(=O)C(CCCCCOc1ccccc1[N+](=O)[O-])C(=O)OCC`, the “hERG current change (%, negative = inhibition) at 10uM” value rises from -14.3% to -8.54%.

Going from `COc1cc(C)ccc1OCCOCCOc1ccccc1[N+](=O)[O-]` to `COc1cc(C)ccc1OCCOCCOc1ccc(C)cc1[N+](=O)[O-]`, the “hERG current change (%, negative = inhibition) at 10uM” value falls from -29.5% to -36.1%.

First: CCC(C)NCCCOc1ccc([N+](=O)[O-])cc1.O=C(O)C(=O)O (stereo not drawn)
Second: CCc1ccc(OCC(=O)Nc2nnc(-c3ccco3)s2)cc1
The “hERG current change (%, negative = inhibition) at 10uM” value of the first is lower: -74.7% for the first, 11.5% for the second.

First: CNC(=O)n1cc(C)c(-c2cccs2)n1
Second: CCOC(=O)c1c(NC(=O)c2cccs2)sc(C)c1CC
The “hERG current change (%, negative = inhibition) at 10uM” value of the first is higher: 5.15% for the first, 2.45% for the second.

Going from `Cc1cc2c(cc1S(=O)(=O)N1CCCC1)n(C)c(=O)c(=O)n2C` to `Cc1ccc(N(CC(O)CN2CCCC2)S(=O)(=O)c2ccc(C)cc2)cc1.Cl` (stereo not drawn), the “hERG current change (%, negative = inhibition) at 10uM” value falls from -4.62% to -76.4%.

Going from `COc1ccc(OC(=O)c2cn(C)nc2C(F)(F)F)cc1` to `CCOC(=O)C1CCN(c2ncnc3c2cnn3-c2ccc(OC)cc2)CC1`, the “hERG current change (%, negative = inhibition) at 10uM” value falls from -1.05% to -16.2%.

Going from `CCCCN(C(=O)c1cc2c(s1)CCC2)c1c(N)n(CCCC)c(=O)[nH]c1=O` to `CCCCCCn1cnc2c(oc3nc4c(cc32)CCCC4)c1=O`, the “hERG current change (%, negative = inhibition) at 10uM” value rises from -0.537% to 5.16%.

Going from `C1=C(c2c[nH]c3ccccc23)CCNC1` to `COc1cc(NC(=S)NCCc2c[nH]c3ccccc23)c(OC)cc1Cl`, the “hERG current change (%, negative = inhibition) at 10uM” value rises from 7.59% to 10.1%.

Going from `CC(C)c1ccc(CNC(=O)C(=O)NCC2CCCO2)cc1` (stereo not drawn) to `CCOC(=O)c1ccc(N(CC(=O)NCC2CCCO2)C(=O)CCC(=O)Nc2cc(C)on2)cc1` (stereo not drawn), the “hERG current change (%, negative = inhibition) at 10uM” value rises from 7.73% to 9.99%.

Compared with `CCn1nc([N+](=O)[O-])c2c(-c3nc4ccccc4o3)c(N)n(CCCOC)c2c1=O`, `CCN1CCN(Cc2nc3c(c(=O)[nH]c(=O)n3C)n2Cc2ccccc2Cl)CC1` is higher in “hERG current change (%, negative = inhibition) at 10uM” value: 14.5% for the first, 14.8% for the second.

Going from `CCOC(=O)c1noc(C)c1C(=O)Nc1nc(C)cc(C)n1` to `Cc1ccc(F)cc1NC(=O)CSCc1c(C)noc1C`, the “hERG current change (%, negative = inhibition) at 10uM” value falls from 11.5% to -3.15%.

Compared with `O=c1[nH]nnc2c1sc1nc(N3CCOCC3)c3c(c12)CCCC3`, `O=C(Nc1cc(S(=O)(=O)N2CCOCC2)ccc1N1CCCCC1)c1cc(-c2ccccn2)nc2ccccc12` is higher in “hERG current change (%, negative = inhibition) at 10uM” value: -12.4% for the first, 0.703% for the second.

Going from `CC(=O)Nc1ccc(S(=O)(=O)NC(CC(=O)N2CCC3(CC2)OCCO3)C(C)C)cc1` (stereo not drawn) to `COc1ccc(N(CC(O)CN2CCOCC2)S(=O)(=O)c2ccc(C)cc2)cc1` (stereo not drawn), the “hERG current change (%, negative = inhibition) at 10uM” value falls from 18.9% to -45.2%.

Compared with `Cc1ccc(N(CC(O)CN2CCCCC2)S(=O)(=O)c2ccc(C)cc2)cc1` (stereo not drawn), `COc1ccc(N(CC(O)CN2CCCCC2)S(=O)(=O)c2ccc(C)cc2)cc1` (stereo not drawn) is lower in “hERG current change (%, negative = inhibition) at 10uM” value: 13.8% for the first, -78.6% for the second.

Going from `Cc1ccccc1S(=O)(=O)N(CC(O)CN1C(=O)NC(C)(C)C1=O)c1ccccc1` (stereo not drawn) to `Cc1ccccc1S(=O)(=O)N(CC(O)CN1CCCCC1)c1ccccc1` (stereo not drawn), the “hERG current change (%, negative = inhibition) at 10uM” value falls from 1.47% to -71.7%.

Going from `Cc1ccc(S(=O)(=O)N(CC(O)CN2CCOCC2)c2cc(Cl)ccc2Cl)cc1.Cl` (stereo not drawn) to `Cc1ccc(S(=O)(=O)N(CC(O)CN2CCCCC2)c2ccccc2)cc1.Cl` (stereo not drawn), the “hERG current change (%, negative = inhibition) at 10uM” value falls from -31.9% to -67.9%.

First: CC(C)N1C(=O)S/C(=C/c2cccnc2)C1=O
Second: CC(C)CCn1cnc2c(oc3nc4c(cc32)CCCC4)c1=O
The “hERG current change (%, negative = inhibition) at 10uM” value of the first is higher: 8.88% for the first, -16.6% for the second.

First: CCOC(=O)C1=C(C)OC(N)=C(C#N)C1c1cc(OC)c2c(c1)OCO2 (stereo not drawn)
Second: CCOc1cc(N2CCOCC2)c(OCC)cc1NC(=O)CSc1ccccc1C(=O)O
The “hERG current change (%, negative = inhibition) at 10uM” value of the first is lower: -20.6% for the first, 5.72% for the second.

First: O=S(=O)(c1ccccc1)N(CC(O)CN1CCCC1)c1ccccc1 (stereo not drawn)
Second: Cl.O=S(=O)(c1ccccc1)N(CC(O)CN1CCCCC1)c1ccccc1 (stereo not drawn)
The “hERG current change (%, negative = inhibition) at 10uM” value of the first is higher: -19% for the first, -53.2% for the second.

Going from `O=S(=O)(c1ccccc1)N(CC(O)CN1CCOCC1)c1ccccc1` (stereo not drawn) to `CCCCn1cnc2c(oc3nc4c(cc32)CCCC4)c1=O`, the “hERG current change (%, negative = inhibition) at 10uM” value falls from 18.6% to -55.5%.
